Source: PubChem (National Center for Advancing Translational Sciences (NCATS))
VP16 counter: inhibits Gal4-VP16 luciferase reporter, ROR gamma counter-screen | hit rate 3.5% among 310,000 | Potency, µM (highest dose often 53.6 µM), without a hit: at the top dose activity, negative = inhibition, actives largely listed as inhibitors | AID 2546 | Drosophila S2 Gal4-VP16 UAS-luciferase, luminescence, 20 h;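 also: Gal4-VP16 expression switched on by copper sulfate through the metallothionein promoter; % is scaled to controls: 0 for no effect and ±100 for the full control effect; nearly all actives have a fitted effect of over 50% in size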
a7 integrin act: activates integrin-mediated alleviation for muscular dystrophy; alpha7betagal myoblasts, beta-gal FDG fluorescence, 48 h; Potency, µM (titrated, usually from 38.3 µM), for the others: at the top dose activation, actives largely listed as activators; AID 624291; hit rate 0.064% among 350,000;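 also: 100% = response of the positive control SU9516; nearly all actives have a fitted effect of over 60% in size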
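alpha7betagal+/- myoblasts (passage 13, 250/well) treated 48 h at 37C with compounds at 1:260 dilution of DMSO stock. Lysed, then beta-galactosidase activity read as FDG fluorescence (ex 480/em 540) after 30 min, with pre-read for autofluorescence.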
Mito fusion act: blocks mitochondrial division or promotes mitochondrial fusion; S. cerevisiae fusion-defective mutant growth rescue, CellTiterGlo 48 h; Potency, µM (top dose mostly 46.1 µM), inactives show top-dose growth rescue (activation), actives largely listed as activators; hit rate 0.23% among 320,000; AID 485298; also: % of control where 0% means no effect; nearly all actives have a fitted effect of over 45% in size
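Read-out: ATP-based luminescence (CellTiterGlo, 10 min ambient) reporting growth of fusion-defective ts yeast after 48 hours at 37C on glycerol/ethanol YPEG medium in the presence of compound.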
BCR signal inh: blocks chronic active B-cell receptor signaling. Potency, µM (highest dose often 46.1 µM), for inactives: at the top dose activity change, negative = inhibition, usual class: inhibitors. hit rate 0.05% among 340,000. ABC-DLBCL IkBa-CBG/CBR reporter, luminescence ratio, 4 h; active = well fitted inhibition curve with a large enough effect in the signal ratio, with a control signal flat, not every such curve was filed as active; inconclusive = small, poorly fitted or top-dose-only effect, or effect the other way, or a change in a side signal; the % refers to the signal ratio;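 also: plate controls were basal doxycycline-induced cells for no effect and cells given 10 µM MG132 for full effect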
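Concentration-response series (up to 46 uM) were applied to TMD8 dual-reporter cells for 4 h at 37C with doxycycline. Green/red ratio, after filter-overlap correction, defined %Activity; red signal alone was normalised to basal cells and zero luminescence.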
uPA generation: blocks generation of uPA at the cell surface; cell surface uPA generation assay, qHTS; AID 540303; Potency, µM (titrated, usually from 38.3 µM), for the others: at the top dose activity change, negative = inhibition, hits mostly inhibitors; hit rate 0.31% among 330,000; active = well fitted inhibition curve with a large enough effect; inconclusive = small, poorly fitted or top-dose-only effect; inactive = no such curve, though single readings can be large or run the other way; tested in mouse RAW 264.7 cells; also: % is scaled to controls: 0 for no effect and ±100 for the full control effect; nearly all actives have a fitted effect of over 55% in size
RORg inh: ROR gamma (mouse) transcription inhibition; P51450; Drosophila S2 Gal4-RORgamma UAS-luciferase reporter, 20 h; Potency, µM (top dose mostly 53.6 µM), without a hit: top-dose activity change, negative = inhibition, actives largely listed as inhibitors; hit rate 5.4% among 310,000; AID 2551; also: % is scaled to controls: 0 for no effect and ±100 for the full control effect; nearly all actives have a fitted effect of over 60% in size
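In this cell-based reporter format, copper sulfate (700 uM final) drives Gal4–ROR gamma fusion expression from a metallothionein promoter in Drosophila Schneider cells; compounds preincubated 1 hr, reporter read after 20 hr at ambient temperature.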
Numbers without * were called inactive; [ ] = dose if it differs, or a comment. Rows were chosen to be rich in hits. Some 5.5% of all compounds tested hit in one or more screens of this group. Unless noted, calls follow the shape of the dose curve; as a rule, active = well fitted curve in the direction sought with a large enough effect; inconclusive = small, poorly fitted or top-dose-only effect, or another doubt; inactive = no such curve, though single readings can be large; an effect the other way counts as inactive or inconclusive. Potency is read from the fitted curve at half-maximal effect.

What do the screens show for `Cn1c(=O)c2c(nc(NCc3ccco3)n2Cc2ccc(Cl)cc2Cl)n(C)c1=O`?
VP16 counter: 6.3µM*; a7 integrin act: -17%; Mito fusion act: 2%; BCR signal inh: 3%; uPA generation: -3%; RORg inh: inconclusive

Results for CCCCCC(=O)NC(=S)Nc1ccccc1C(=O)OC ?
VP16 counter: inconclusive; a7 integrin act: -11%; Mito fusion act: -14%; uPA generation: 0%; RORg inh: 14µM*

How did O=C(N/N=C/c1ccc[nH]1)c1ccc2c(c1)OCO2 do in these assays?
VP16 counter: -27%; a7 integrin act: 26%; Mito fusion act: 20%; BCR signal inh: inconclusive; uPA generation: -10%; RORg inh: inconclusive

What do the screens show for `CC1CN(CCN2CC(C)N(C=O)CC2C)C(C)CN1C=O` (centres undefined)?
a7 integrin act: 2%; uPA generation: 3%

Results for CCN(CC(=O)NCc1ccc(F)cc1)C(=O)C(C)Oc1cccc(Cl)c1 (centres undefined) ?
a7 integrin act: 30%; Mito fusion act: 0%; BCR signal inh: 0%; uPA generation: 0%
